Test results reported in the supplement of paper PMC12632987.

Molecular target: GABARAPL2, P60520
Test: median log2 fold change of GCK-ALFA target abundance (FLAG IP / Myc IP barcode read proportion) (log2 ratio); each designed protein is fused to an ALFA-tag nanobody in HEK293 cells to bring the named protein to FLAG-tagged glucokinase (GCK); Myc marks an untargeted standard; higher = target protein stabilised (more abundant)
Conditions: target protein: 3xFLAG-MCP-GCK-ALFA reporter; HEK293 landing pad (RPLP)
Method in brief: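 Sequencing of reverse-transcribed, amplified circular RNA barcodes from anti-FLAG and anti-Myc immunoprecipitates provided the readout for an ALFA-nanobody-fused binder library recombined into HEK293 landing-pad cells. Those cells were induced with 2 μg mL^−1 doxycycline, transfected with a plasmid expressing a FLAG-tagged target and a Myc-tagged standard, and lysed after 48 h. Target abundance is the per-binder median log2 ratio of FLAG to Myc barcode read proportions. Only barcodes at a proportion of ≥10^−7 in both replicates and binders with ≥3 barcodes per replicate were kept, with a 10^−6 pseudocount added before the two replicates were pooled.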

GABARAPL2, P60520, sequence (P60520 whole entry, the tested form may be a part): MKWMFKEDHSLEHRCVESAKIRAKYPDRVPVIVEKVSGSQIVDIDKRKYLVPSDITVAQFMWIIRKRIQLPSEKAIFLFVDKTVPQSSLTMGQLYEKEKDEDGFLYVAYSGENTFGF

B1: GBRAPL2_128_7273 (protein)
chain: MYLVEIDIDVKDEESYNLAVEILDEIAKNSSEKVKDLAEAARDMAEIAYENGFDEKVVVVDIVSEEEAEELKKIYEEIKKKKGEEKVNSVVELEIDEVEP
median log2 fold change: -0.586

B2: GBRAPL2_128_7274 (protein)
chain: MKIVEIDIDIKNEEQYELALEVLDRIAANSSPAVADLADAARDLAESAKEEGFDENVSAVDVLSDEDAAELQAIYDEIAAELGEEKVNSVVKLTIDPLEP
median log2 fold change: -0.506

B3: GBRAPL2_128_7275 (protein)
chain: MKIVEIDVDIKNEEQYNLALEILDEIAENSSPAVADLADAAKDLAESSKERGFDENVTAVDVLSEEDAEELRRIYEEIAEKLGREKVESVVRLEISDLEP
median log2 fold change: -0.585

B4: GBRAPL2_128_7276 (protein)
chain: KKIVSIDVDLKDEESYELALKILEEIAEKSSPKVKELAEAAKDLAEAAKEEGFGETVTAVDILSDEEVEELKKIYAEIKKKYGEEKVNSVVKIEIDELKP
median log2 fold change: -0.258

B5: GBRAPL2_128_7278 (protein)
chain: MKLVEIDIDIKNEEEYELAKKVLKRIAEEGSPEVSKLADAALDLVEENKEEGFKYSRTVVDILSEEDAEELKELFEKLAEEYGKEKVEKVIKLEIDDIPP
median log2 fold change: 0.112

B6: GBRAPL2_128_7279 (protein)
chain: MKIVEIDIDVENEEEYKLAKEVLEKIAEEGSPEVAKLADAALDLVEENEEDGFDEKFTAVDILSEEDAEELKELFEELAEKLGKEKVEKVIKLEIDDIPP
median log2 fold change: -0.539

B7: GBRAPL2_128_7280 (protein)
chain: MKLVEISVTVENEEEYELAKKVLTEIAEKGSPEVAKLADAALDLVESNKEDGFDEAVVAVDILSEEDAEELKELYEELAEKYGKEKVEKVIQVEVDDIPP
median log2 fold change: -0.794

B8: GBRAPL2_128_7281 (protein)
chain: MKLVTIDIDVENEEEYELVKKVLDEIIEKGSPEVADLADAAKDMLEESKKEGFKEKVSVADILSDEEAEELKKLFEELAKKYGEEKVNKHIELEIDDLPP
median log2 fold change: -0.33

B9: GBRAPL2_128_7282 (protein)
chain: MKLVTIDVTVENEEEYNLAVEVFDEIIEEGSEKVADLADAAKDMLESSKENGYKENVSVADILSDEDAEELRELFEELAKKYGEEKVKKIIELTIDDLPP
median log2 fold change: -0.381

B10: GBRAPL2_128_7283 (protein)
chain: MKLVEIDITVKNEEEYKLAKEVLKEIAEKGSPAVAKLADAALDMLESEKEEGFKDGVTVADILTEEEAEELKKLYEELAKKYGEEKVKKIIELTVDDIPP
median log2 fold change: -0.458

B11: GBRAPL2_128_7284 (protein)
chain: MKLVEIDITVKNEEEYELVLKVLTEIAERGSPAVAKLADAAKDMVEEEKKEGFKDGVTVADVLSDEDAAELKALYEELAEKYGKEKVNKHIKLTVDDLPP
median log2 fold change: -0.0335

B12: GBRAPL2_128_7285 (protein)
chain: MKLVTIDIKVENEEEYELAKKVLDEIAEEGSPAVAKLADAARDMLESEKEEGFKDGVSVADILSDEEAEELKELYEKLAEKYGKEKVNKIIELTVDDLPP
median log2 fold change: -0.134

B13: GBRAPL2_128_7286 (protein)
chain: MKLVEIDIDIKNKEEYELAKAVLDDIAKNSSPKVAKLADAAKDMAEEAAKEGYKEKVTVADILTDEEAEELKKLLEELKEKYGKEKVEKVIKLTVDDLPP
median log2 fold change: -0.551

B14: GBRAPL2_128_7287 (protein)
chain: MKLVTIDITIENEEEYELAEKVLEELARRGSPAVADLADAALDMVRSAKEDGYNENVAVTDILSPEDAAELKALLEELAKEYGEEKVNRIIKLEVDDIPP
median log2 fold change: -0.633

B15: GBRAPL2_128_7288 (protein)
chain: MKLVTLDVDVEDEEEYELALEVLTRLAERGSPAVARLADAARDMVEEAKEEGYDEEVAVTDILSEEDAEELRALYEELAAELGAERVSRVIRLEVDDLPP
median log2 fold change: -0.203

B16: GBRAPL2_128_7289 (protein)
chain: MKLVTLDIDIENEEEFKLAKKVLEELAKKGSPAVADLANAALDMVEEAEKDGYNEKVSVADILSEEDAEELKKLLEELAKKYGEEKVKKIIKLEIDELPP
median log2 fold change: -0.0985

B17: GBRAPL2_128_7290 (protein)
chain: MKLVTIDVTIKNEEEYNLAVKVLKELAEKGSPKVADLADAARDMVEEAKKEGYNENVSVADILSEEDAEELKKLYEELAKKYGEEKVKSIIKLTIDDIPP
median log2 fold change: -0.128

B18: GBRAPL2_128_7291 (protein)
chain: MKLVEISVKVENEEEYELAKKVLSDIAEKSSPEVAKLADAARDMLEENKEEGYNVGVTVADILSEEQAEELRKLFEEVAKEYGKEKVEKIIELTVDDLPP
median log2 fold change: 0.0557

B19: GBRAPL2_128_7292 (protein)
chain: MKLVEIDLDIKNEEEYELAKKVLTELARESSPAVADLANAALDMVEEAKKDGFKDKYVVADVLSPEDAAELEALFNRLAERYGAEKVRKVIQLEVSDIPP
median log2 fold change: -0.166

B20: GBRAPL2_128_7293 (protein)
chain: MKIVEVDIEIKNEEEAEKVKAAFDEIAERGSPAVAKLADAAKDMAESLLEDGFDEKGTVVDVLSDEDAAELRELYEELAKEYGEEFMNENIKLTIDDIPP
median log2 fold change: -0.421

B21: GBRAPL2_128_7294 (protein)
chain: MKIVEIDLDIKNEEEANLAKEILKEIAAKSSEKVKDLMDAAIDMVESLEEDGYDEKATVVDVLSEEDAEELKKLYEEEAKKYGEEKVNKIIKLEISDIPP
median log2 fold change: 0.042

B22: GBRAPL2_128_7295 (protein)
chain: MKIVEIDIDIKNEEEAELVKEIFKEIAEKSSPEIKKLMDAAIDMVESLKEDGYDEKGTVVDILSKEDAEELKKLYEEEAEKYGKEKVEKIIKLEISDIPP
median log2 fold change: -0.663

B23: GBRAPL2_128_7296 (protein)
chain: MKIVEIDIDVENEEEAELVLEILEEISKKSSPEVKKLMDAAKDMVESLKEDGYDEKATVVDILSEEDAKELEELYKEEAKKYGEEKVKKIIKLEIDEIPP
median log2 fold change: -0.305

B24: GBRAPL2_128_7297 (protein)
chain: MKLVEIDIDINNEEEAKLVIEVLEEIAKEGSEEVKKLAEAAKDLAESLAEEGYGEKGTVVDILSEEDAKELKELYEKLSKKYGKEKIEKRIKLEVDDIPP
median log2 fold change: -0.194

B25: GBRAPL2_128_7298 (protein)
chain: MKLVEIDIDIENEEEAKLVLEILDEIAKRGSPEVKKLADAAKDLAESLAESGYGEKGTVVDILSEEDAEELKKLYEELAKEYGEEKVKKRIKLEVDDIPP
median log2 fold change: -0.397

B26: GBRAPL2_128_7299 (protein)
chain: MKLVEIDITIENKEEAELVKKILEEIAKKGSEEVKKLADAAKDLAETLAEEGYGEKGTVVDILSDEDAEELKKLYEELAEKYGKEKVEKRIKLEVDDIPP
median log2 fold change: -0.468

B27: GBRAPL2_151_7300 (protein)
chain: EWKEEAIKALEEAAKIAEEAVEKLDESQELEKTEFELIAGGLDALKALIEETDDEEKIREYVKRGAELVKDAAKIAKELGLEEEAKKFEKLAKKLEELSK
median log2 fold change: 0.271

B28: GBRAPL2_151_7301 (protein)
chain: SWKEEAIKALEEAAKIAEEAVEKLSEEQELEKTEFELIAGGMDALKALIEETDDEELIKKYVERGAELVKDAAEIAKELGLEELAKKFEKLAKELEKLSK
median log2 fold change: 0.0733

B29: GBRAPL2_151_7302 (protein)
chain: SWKEKIIKALEEAAKIAEEAVEKLSESQELEKTEFELIAGGLDALRALIEETDDEEEIRRLARRAAELTKDGAEIAKKLGLEEEAEKFEKRAKELEELAE
median log2 fold change: 0.2

B30: GBRAPL2_151_7303 (protein)
chain: GWKEEAIKALEEAAKAAEEAAKALSPEHELERTELELLAGGFEADAILIEETDDEEEIKRLVKEAAEMAKDAAKLAKKLGLEKEAKKLEKIAEKLKKLAE
median log2 fold change: 0.179

B31: GBRAPL2_151_7304 (protein)
chain: GWKEEAIKALEKAAKAAEEAAAALPESQELERTELELLAGGFEADAILIEETDDEEEIKRLVKEAAERAEDAAKLAKKLGLEEQAKKLEKIAKELKKLAK
median log2 fold change: 0.0343

B32: GBRAPL2_151_7305 (protein)
chain: SEKEKAIELLEEAAKAAEEAIKKLSEEQELAKTEFELIAGGLEALAILVEETDDEEEIKRLIKEAAELTEDAAKLAEELGLEEEAKKLKEISKELKKLAE
median log2 fold change: -0.356
